# Experimental data as given in PubChem BioAssay (Tox21).
# Results filed as inconclusive are left out. Where a call stands in place of a potency, no number is given. Calls of active or inactive are those of the source. The call rests on the fitted dose curve; in most records, active means well fitted inhibition curve with a large enough effect in the repeat runs; inconclusive means weak or mixed curves, or effect the other way; inactive means no such curve, though single readings can be large or run the other way.
# Test: qHTS assay to identify small molecule antagonists of the retinoic acid receptor (RAR) signaling pathway (AID 1159552; further: nearly all actives have a fitted effect of over 50% in size)
# Conditions: C3RL4 RARE luciferase reporter, retinol-stimulated, 6 h; series mostly up to 92.4 µM
# Source text: National Center for Advancing Translational Sciences [NCATS]
# NIH Chemical Genomics Center [NCGC]
# U.S. Environmental Protection Agency [EPA]
# National Institutes of Environmental Health Sciences [NIEHS]
# National Toxicology Program [NTP]
# U.S. Food and Drug Administration [FDA]
# All-trans Retinoic acid (atRA) is the potent natural metabolite of retinol and plays an important role in normal embryonic development and maintenance of cellular phenotype in adult animals. atRA is the activating ligand for the retinoic acid receptors (RARs) which form heterodimers with retinoid X receptors (RXRs) on the retinoic acid response element (RARE). Through activation of the RAR/RXRs nuclear receptors, atRA regulates the transcription of a large number of protein-coding genes and regulatory RNAs. Intracellular levels of atRA are controlled by the retinol signaling pathway (RSP) that regulates the biosynthesis and catabolism of atRA to maintain physiological levels. Chemicals that interfere with the RSP can cause abnormal intracellular levels of atRA and therefore are potential developmental toxicants. To assess compounds for the potential adverse effect on embryonic development through interfering with retinol signaling, a cell-based RARE luciferase reporter gene assay was used. C3RL4 cell line (OARSA/CFSAN/FDA, Laurel, MD) was used to screen Tox21 10K compound library for identifying inhibitors of the RSP.
# Tox21 Assay Protocol Summary:
# C3RL4 cells were seeded at 1,000/well in 4 uL of assay medium into white solid 1,536-well tissue culture plates (Greiner Bio-One North America Inc. Monroe, NC) using a Multidrop Combi (Thermo Scientific, Waltham, MA) dispenser. After incubation at 37 C and 5% CO2 for an overnight, 23 nL of compounds dissolved in DMSO, positive control or DMSO only were transferred by a Pintool station (Kalypsys, San Diego, CA). One ul of 1 uM (final concentration) of Retinol was added right after the compound addition by using a Flying Reagent Dispenser (FRD) (Aurora Discovery, San Diego, CA). After 6 hr incubation at 37 C and 5% CO2, 5 uL of Amplite Luciferase reagent (AAT Bioquest Inc. Sunnyvale, CA) was added to each assay plate using an FRD. Luminescence was quantified on a ViewLux plate reader (PerkinElmer, Waltham, MA) after 30 min incubation at room temperature.
# Potency means the concentration at half of the fitted maximal effect.
row,Structure (SMILES),Potency
1,CCOC(=O)/C=C\C(=O)OCC,inactive
2,Cc1cc(O)cc(C)c1Cl,inactive
3,O=C1O[C@H](CO)[C@@H](O)[C@H](O)[C@H]1O,inactive
4,CC1(C)CC(N=C=O)CC(C)(CN=C=O)C1 (stereo not given),inactive
5,CCc1ccccc1O,inactive
6,CC(=O)CCc1ccccc1,inactive
7,CCC(C)C=O (stereo not given),inactive
8,C=C1CC[C@H](O)CC1=C/C=C1\CCC[C@]2(C)[C@@H]([C@H](C)/C=C/[C@H](C)C(C)C)CC[C@@H]12,inactive
9,CC1=CC[C@H]2C[C@@H]1C2(C)C,inactive
10,CN(C)c1cccc(O)c1,inactive
11,Cc1ccc(N)c(S(=O)(=O)O)c1,inactive
12,Oc1ccc(OCc2ccccc2)cc1,inactive
13,C=C(C)C(=O)OCC(CC)(COC(=O)C(=C)C)COC(=O)C(=C)C,inactive
14,NS(=O)(=O)c1cc2c(cc1Cl)NC=NS2(=O)=O,inactive
15,C[C@@H]1O[C@@H](OC[C@H]2O[C@@H](Oc3c(-c4ccc(O)c(O)c4)oc4cc(O)cc(O)c4c3=O)[C@H](O)[C@@H](O)[C@@H]2O)[C@H](O)[C@H](O)[C@H]1O,inactive
16,Clc1cc(Cl)c(Cl)cc1Cl,inactive
17,CC(C)(N=C=O)c1cccc(C(C)(C)N=C=O)c1,inactive
18,Cn1c([N+](=O)[O-])cnc1COC(N)=O,inactive
19,CN(C)c1ccc(C(=N)c2ccc(N(C)C)cc2)cc1,inactive
20,NC(=O)NNc1ccccc1,inactive

row,Structure (SMILES),Potency
1,CCc1ccc(O)cc1,inactive
2,Nc1nc2ncc(CNc3ccc(C(=O)N[C@@H](CCC(=O)O)C(=O)O)cc3)nc2c(=O)[nH]1,inactive
3,CCCCC(CC)COC(C)=O (stereo not given),inactive
4,CC(C)Cc1ccccc1,inactive
5,CCCCNC(N)=O,inactive
6,C=C(C)C(=O)OCCCCCCCCCCCC,inactive
7,Oc1ccc2ccccc2c1N=Nc1ccccc1,inactive
8,NC(=O)/N=N/C(N)=O,inactive
9,CCCCCC/C=C/CCCCCCCC(=O)O,inactive
10,CC(=O)Nc1ccc(C(=O)O)cc1,inactive
11,Oc1ccc2ccccc2c1,inactive
12,CCCCCCC(C)(C)S,inactive
13,OCC1CCCO1 (stereo not given),inactive
14,CNC[C@H](O)[C@@H](O)[C@H](O)[C@H](O)CO,inactive
15,CCCCC(CC)COC(=O)/C=C\C(=O)OCC(CC)CCCC (stereo not given),inactive
16,Cc1cc(Cc2ccc(N)c(C)c2)ccc1N,inactive
17,OC[C@@H](O)[C@@H](O)[C@H](O)[C@@H](O)CO,inactive
18,NCc1cccc(CN)c1,inactive
19,O=C(Oc1ccccc1)c1ccc(O)cc1,inactive
20,O=[N+]([O-])c1cc(N(CCO)CCO)ccc1NCCO,30.6 µM (active)
